The list is not random: actives were taken first. Their share in the collection is about 2.1%.
aSyn rescue: inhibitors of alpha-synuclein toxicity in yeast | Yeast expressing alpha-synuclein, growth rescue, BacTiter-Glo, 24 h | hit rate 0.14% among 370,000 | Potency, µM (titrated, usually from 46.1 µM), without a hit: at the highest dose growth rescue (activation), usual class: activators; further: % of control where 0% means no effect; nearly all actives have a fitted effect of over 65% in size
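Readout is rescue of growth in alpha-synuclein-expressing yeast, so inhibitors of toxicity appear as activators. Growth after 24 hr at 30 deg C in galactose medium is quantified by luminescence.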
Abeta yeast res: restores growth of yeast expressing A-beta42 peptide; yeast expressing A-beta42, growth rescue, OD600, 48 h; response scale: 0% DMSO, 100% iron-clioquinol control; Potency, µM (top dose mostly 46.1 µM), actives largely listed as activators; hit rate 0.063% among 410,000; further: nearly all actives have a fitted effect of over 55% in size
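Yeast A-beta toxicity model in growth medium with pinned compounds, 48 h at 30 C; growth read as absorbance at 600 nm. Normalized to FeCl3/clioquinol equimolar mix (positive) and DMSO (negative).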
TDP43 rescue: rescues yeast growth from TDP-43 toxicity | TDP-43 expressing yeast growth rescue, BacTiter-Glo, 24 h | Potency, µM (series often up to 46.1 µM), inactives show top-dose growth rescue (activation), most hits filed as activators | hit rate 1.8% among 410,000; further: % of control where 0% means no effect; nearly all actives have a fitted effect of over 50% in size
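Readout is BacTiter-Glo luminescence of cell growth, so inhibitors register as activators. TDP-43-expressing yeast at OD600=0.02 in galactose medium, after raffinose pregrowth to mid-log, were incubated with compound for 24 hr at 30 deg C.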
FUS yeast rescue: suppressors of FUS proteinopathy in yeast. Potency, µM (top dose mostly 76.6 µM), most hits filed as activators. S. cerevisiae FUS-expressing, growth rescue, OD600, 24 h. hit rate 0.24% among 390,000. AID 1347120;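 further: plate controls were DMSO vehicle for no effect and reference control for full effect; nearly all actives have a fitted effect of over 55% in size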
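Quantitative HTS measuring growth restoration of FUS-toxic yeast. Galactose-induced cells (OD 0.005) were exposed 24hr at 30C to compounds at several concentrations, then absorbance at 600 nm was recorded.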
Numbers without * were called inactive; i = inactive; ? = inconclusive; . = no result shown; ! = a repeat was not active; [ ] = another dose, or the depositor's remark. The call rests on the fitted dose curve; in most records, active means well fitted curve in the direction sought with a large enough effect; inconclusive means small, poorly fitted or top-dose-only effect, or another doubt; inactive means no such curve, though single readings can be large; an effect the other way counts as inactive or inconclusive. Potency means the concentration at half of the fitted maximal effect.

SMILES | aSyn rescue | Abeta yeast res | TDP43 rescue | FUS yeast rescue
Cc1[nH]nc(N=CC2=C(O)CC(C)(C)CC2=O)c1-c1ccc(Cl)cc1 | ? | i | 16µM*! | i
O=C1CCC[C@H]2C[C@H](NCc3ccc(Cl)c(Cl)c3)CC[C@]23CCCN13 | . | . | . | i
COc1cc(C(=O)Sc2ccc(C)cc2)cc(OC)c1OC | -21% | i | 28µM* | .
COc1cc(C(=S)N2CCOCC2)ccc1OC(=O)c1cc([N+](=O)[O-])cc([N+](=O)[O-])c1 | 0% | i | 8% | .
COc1ccccc1/C=C1\SC(N2CCC(C)CC2)=NC1=O | 17% | i | 13µM* | i
CCCCNC(=O)C[C@H]1C[C@@]2(C(=O)OC)C(=C[C@H](C(C)C)O[C@@H]2C2CC2)N(CCc2ccc(OC)c(OC)c2)C1=O | . | . | . | i
COc1ccc(C(=O)Nc2ccc(S(=O)(=O)Nc3nccnc3OC)cc2)cc1 | -12% | i | 0.32µM* | i
Cc1n[nH]c(C)c1S(=O)(=O)NCCc1cccc(F)c1 | . | . | . | i
NC(=O)c1nc(-c2ccc(F)c(F)c2)nc2c1[nH]c(=O)n2-c1cccc(Cl)c1 | . | i | 20% | i
N#C/C(=C\c1ccco1)Sc1nc2ccccc2s1 | -13% | i | 16µM* | i
COc1ccc(-c2cc(C(=O)OCC(=O)NC3CC3)c3ccccc3n2)cc1 | 0% | i | 18% | ?
CC(=O)Nc1ccc(/C=C/c2ccnc3ccccc23)cc1[N+](=O)[O-] | 0% | . | . | .
Cn1c(Nc2ccc(F)cc2)nc2ccccc21 | 1% | i | -8%[1.82 µM] | i
O=C(OCc1nnc(-c2ccccc2)o1)c1ccc2c(c1)OCO2 | -3% | i | 3% | ?
CCN1CCN(c2c(/C=C3\SC(=S)N(Cc4ccco4)C3=O)c(C)c(C#N)c(=O)n2C)CC1 | 0% | i | -11% | 22µM*
Clc1cccc(Cc2c(-c3cccc(Cl)c3)nc3ccc(Br)cn23)c1 | -12% | i | 35µM* | i
CCOc1cc(C)c(Cl)cc1S(=O)(=O)NCc1ccc2c(c1)OCO2 | 11% | i | 14µM* | i
O=C(C1CCN(S(=O)(=O)c2ccc(Cl)s2)CC1)N1CCN(c2ccccc2)CC1 | 21% | i | 14µM* | .
O=C(CSc1nnc(COc2ccccc2)n1Cc1ccco1)Nc1ccc(OCc2ccccc2)cc1 | . | . | . | i
CC1(C)CC(=O)C=C(NC2=CC3OC(c4ccccc4)OCC3OC2=O)C1 (configuration not stated) | 13µM* | i | 13µM* | .
Cc1ccccc1N1CCN(C(=O)C2CCC(=O)N(C3CCCC3)C2)CC1 (configuration not stated) | 0% | i | -3% | i
O=C(CSc1nccn1Cc1ccc(F)cc1)Nc1nc2ccccc2s1 | 20µM* | ? | ? | i
N#CCC[C@@H]1CC[C@]2(CCCN(S(=O)(=O)c3ccccc3)C2)O1 | . | . | . | i
O=C(Cc1ccc(-c2ccccc2)cc1)Nc1ccccn1 | -7% | i | 14µM* | i
COc1cccc(NC(=O)NC2CCCCN(Cc3ccc(C)cc3)C2=O)c1 (configuration not stated) | . | . | . | i
SMILES | aSyn rescue | Abeta yeast res | TDP43 rescue | FUS yeast rescue
O=C(N/N=C/c1c[nH]c2ccccc12)c1cccc(Cl)c1 | -4% | i | 13% | i
Brc1cccc(-c2nc3ccc(Br)cn3c2Cc2ccccc2)c1 | -8% | i | 28µM* | i
Clc1ccccc1N/N=C/c1ccc2c(c1)OCO2 | -20% | i | 18µM* | i
O=S(=O)(c1ccc2c(c1)OCCO2)N1CCN(c2nc(-c3ccccc3)nc3ccccc23)CC1 | -2% | . | . | .
Cc1ccc(S(=O)(=O)N(C(=O)c2ccncc2)c2ccc(OC(=O)c3ccncc3)cc2)c(C)c1 | ? | i | 7.1µM* | .
N/C(=N\OC(=O)CCC1CCCCC1)c1cccnc1 | -1% | i | 13µM* | i
C/C(C=NNC(=O)CSc1nc2ccccc2n1Cc1ccccc1Cl)=C\c1ccccc1 | . | . | . | i
CCN(C[C@H]1[C@@H](c2ccc(C3=CCCC3)cc2)[C@H](CO)N1Cc1ccccn1)S(=O)(=O)c1ccccc1[N+](=O)[O-] | . | . | . | i
CCOc1ccc(CCNC(=O)CN2C(=O)COc3ccc(S(=O)(=O)N4CCC(C)CC4)cc32)cc1 | 6% | i | 14% | ?
COC(=O)C1=C(C(=O)OC)C(c2cc(Br)ccc2O)c2sc(=O)[nH]c2S1 (configuration not stated) | 7% | i | -7% | i
CC(=O)c1ccc(Oc2ccc(C(C)=O)cc2)cc1 | 0% | i | 22µM* | i
CCCS(=O)(=O)NCCc1csc2nc(-c3ccc(OC)cc3)nn12 | . | i | 15% | i
C#CCOCCOCCOCCNc1nc(N2CCN(C(=O)CCCCCCCCCCNC(=O)[C@H](CCCCN)n3cc(CCO)nn3)CC2)nc(N2CCN(C(=O)CCCCCCCCCCNC(=O)[C@@H]([C@H](C)O)n3cc(C)nn3)CC2)n1 | -8% | i | -1% | ?
Cc1ccc2c(c1)C(=O)CC(c1ccc3c(c1)OCCO3)O2 (configuration not stated) | -14% | i | 11µM* | i
CC(C)Cn1c(=S)[nH]c2ccccc2c1=O | -16% | ? | 29% | i
CC(C)(C)c1ccc(NC(=O)CSc2nnc3scc(-c4ccccc4)n23)cc1 | . | i | ? | i
O=S(=O)(NCCc1csc(-c2ccccc2)n1)c1ccc2c(c1)OCCO2 | 9% | i | 20µM* | i
CC(C)C(=O)NC(c1cccc([N+](=O)[O-])c1)c1ccc2cccnc2c1O (configuration not stated) | -39% | i | 35µM* | i
COc1ccc(-n2ncc3c2CC(C)(C)CC3NC(=O)c2oc(C)cc2C)cc1 (configuration not stated) | 2% | i | -3% | i
CC1(C(=O)Nc2cccc(C#N)c2)CCN1C(=O)c1ccccc1CCc1ccccc1 (configuration not stated) | -7% | i | ? | i
O=c1c2cc3cc(Cl)ccc3nc2ncn1N1CCCCC1 | . | . | . | i
Cc1oc2c(c1C(=O)Nc1ccc(C(=O)O)cc1)CCCC2 | 17% | i | 13µM* | i
CCNC(=O)Nc1cc(OC)c(OC)cc1C(=O)O | 0% | i | 2% | i
O=C(CSc1nnc(-c2ccccc2)n1-c1ccc(Cl)cc1)Nc1ccccc1-c1ccccc1 | . | . | . | 8.9µM*
CCOc1ccc(-n2c(SCC(=O)Nc3ccc4cn[nH]c4c3)nnc2-c2ccc(C(C)(C)C)cc2)cc1 | . | . | . | i
Cc1ccc(C(=O)c2cc([N+](=O)[O-])ccc2N2CCOCC2)cc1 | 14% | i | 35µM* | .
COc1cc(/C=C(\C#N)C(=O)NC2CCCCC2C)ccc1OS(=O)(=O)c1ccc(C)cc1 (configuration not stated) | 0% | i | 15% | i
Cc1c(NS(=O)(=O)c2cccs2)cccc1-c1nc2cccnc2s1 | ? | . | 22µM* | i
COc1ccc(NS(=O)(=O)c2cc(NC(=O)CCNC(C)=O)ccc2N2CCCCC2)cc1 | 1%[1.84 µM] | i | 1% | 32µM*
CCc1ccccc1OCC(=O)Nc1nc(-c2cccnc2)cs1 | ? | ? | 6.3µM* | i
